An excerpt weighted towards active compounds, which were near 2.8% of everything screened.
EWS-Fli inh: inhibitors of EWS/Fli oncoprotein transcriptional activity | A673 NR0B1-luciferase reporter, viability-normalised | inhibition, % at 12.6 µM | 350,000 compounds, 0.67% hits | AID 651661;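 active = mean inhibition of at least 50% after viability correction, with every replicate also passing that limit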;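 also: firefly luciferase signal divided by Alamar Blue viability fluorescence both relative to DMSO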
TWEAK-Fn14 inh: inhibitors of TWEAK-Fn14 interaction signaling; TWEAK-stimulated Fn14 reporter cells, luciferase luminescence, 8 h; inhibition, % at 10 µM; 360,000 compounds, 2% hits; in the data active = inhibition above about 50%
LGR2 inh: Drosophila LGR2 receptor signaling inhibition; HEK293 LGR2, CRE-luciferase, bursicon-stimulated, 4 h; inhibition, % at 9.99 µM; 380,000 compounds, 0.35% hits;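 active = drop in luminescence signal, shown as inhibition above about 50% in the replicate tests, limit read from the data, passing the limit was not always enough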;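 also: agonist challenge used bursicon conditioned medium at about half maximal strength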
TROY NFkB inh: blocks TROY-dependent signaling in reporter cells; 360,000 compounds, 0.98% hits; inhibition, % at 10 µM; Q293 LMP1-TROYcd NF-kB luciferase reporter, 4 h;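 active = compounds whose plate-normalised and pattern-corrected inhibition of the luciferase reporter signal at the single screening dose is 50% or more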
PAX8 reporter: lowers PAX8-driven luciferase in RMG-I cells; RMG-I TPO-luciferase reporter, SteadyGlo, 24 h; inhibition, % at 12.6 µM; 360,000 compounds, 1.2% hits;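 active = mean replicate inhibition at least 60% with every replicate also reaching 60%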;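 also: luciferase light reporting Pax8 driven TPO promoter activity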
Each line names hits and unclear results; the compound was inactive in the other large screens.

CCOC(=O)[C@]12CCCC=C1N(Cc1ccccc1)C(=O)[C@H](CC(=O)NCc1ccc(OC)c(OC)c1)C2	none (no result: TWEAK-Fn14 inh, TROY NFkB inh)
COc1ccc(S(=O)(=O)N[C@@H]2CC[C@H](CC(=O)N3CCN(c4ccccc4)CC3)O[C@@H]2CO)cc1	none (no result: TWEAK-Fn14 inh, TROY NFkB inh)
CC(=O)NC(c1ccc(N(C)C)cc1)c1cc(Cl)c2cccnc2c1O (stereo unspecified)	PAX8 reporter 85
Nc1ncnc(N2CCc3ccccc32)c1[N+](=O)[O-]	TWEAK-Fn14 inh 84, TROY NFkB inh 61
C[C@H]1CN([C@@H](C)CO)S(=O)(=O)c2ccc(-c3ccc(C#N)cc3)cc2O[C@@H]1CN(C)Cc1ccccn1	EWS-Fli inh 67, PAX8 reporter inconclusive (no result: TWEAK-Fn14 inh, TROY NFkB inh)
C/C(Cl)=C\Cn1c(O)c(N=NC(N)=S)c2ccccc21	EWS-Fli inh 57.5
Cc1ccc(S(=O)(=O)/N=C2\C=C(NS(=O)(=O)c3ccccc3)C(=O)c3ccccc32)cc1	none
C=C(NC(=O)C(=C)NC(=O)c1csc(C2=NC3c4csc(n4)C4NC(=O)c5csc(n5)C(C(C)(O)C(C)O)NC(=O)C5CSC(=N5)/C(=C/C)NC(=O)C(C(C)O)NC(=O)c5csc(n5)C3(CC2)NC(=O)C(C)NC(=O)C(=C)NC(=O)C(=C)NC(=O)C(C(C)C)NC2C=Cc3c(C(C)O)cc(nc3C2O)C(=O)OC4C)n1)C(N)=O (stereo unspecified)	EWS-Fli inh 74
O=C(CN1C(=O)c2ccccc2S1(=O)=O)c1ccc(OC(F)F)cc1	TWEAK-Fn14 inh 98, TROY NFkB inh 82 (no result: EWS-Fli inh, LGR2 inh, PAX8 reporter)
CC(C)(C)NC(=O)c1cccc(NC(=O)c2ccc3c(c2)C(=O)N(C(C)(C)C)C3=O)c1	LGR2 inh 83, TROY NFkB inh 57
CN1C(=O)c2cc(NC(=O)c3ccc(F)cc3)ccc2OC[C@H]2O[C@@H](CC(=O)N3CCOCC3)CC[C@@H]21	none (no result: TWEAK-Fn14 inh, TROY NFkB inh)
CCCC(=O)NC1=C(Cl)C(=O)c2ccccc2C1=O	PAX8 reporter 103.0
CNC[C@H]1Oc2c(NC(=O)Nc3ccc(F)cc3)cccc2C(=O)N([C@H](C)CO)C[C@H]1C	none (no result: TWEAK-Fn14 inh, TROY NFkB inh)
CCn1nc(C)cc1C(=O)NC1CCCc2c1cnn2-c1ccc(C)c(C)c1 (stereo unspecified)	TROY NFkB inh 56
O=C(Nc1ccc(Br)c(C(F)(F)F)c1)c1ccccc1	none
CC(=O)N1CCN(c2ccc(NC(=O)c3ccc(C(C)(C)C)cc3)cc2)CC1	TROY NFkB inh 52 (no result: EWS-Fli inh, PAX8 reporter)
O=C(NCCN1C(=O)S/C(=C\c2ccc(Cl)c(Cl)c2)C1=O)C1COc2ccccc2O1 (stereo unspecified)	none
CCOC(=O)c1ccc(Oc2nc(N(C)C)nc(N(C)C)n2)cc1	none (no result: EWS-Fli inh, LGR2 inh)
CC(C)(C)OC(=O)N1CCCC(C(=O)Nc2cccc(C(=O)NCCCCc3ccccc3)c2)C1 (stereo unspecified)	none
C[C@H](CO)N1C[C@H](C)[C@H](CN(C)C(=O)Nc2cccc3ccccc23)Oc2ncc(C#CCC3CCCC3)cc2C1=O	none (no result: TWEAK-Fn14 inh, TROY NFkB inh, PAX8 reporter)
O=C(Nc1cnc2ccccc2c1)c1ccco1	TWEAK-Fn14 inh 57 (no result: EWS-Fli inh, LGR2 inh, PAX8 reporter)
c1ccc(-c2sc3ccccc3c2-c2ccc(OCCN3CCCC3)cc2)cc1	none
Cc1onc(-c2c(F)cccc2Cl)c1C(=O)OCC(=O)c1c[nH]c2ccccc12	TWEAK-Fn14 inh 58
Cc1noc(C)c1NC(=O)NCC[C@@H]1CC[C@@H](NC(=O)Cc2cccnc2)[C@H](CO)O1	none (no result: TWEAK-Fn14 inh, TROY NFkB inh)
CCOC(=O)c1ccc(-n2c(CN3CCC(C(N)=O)CC3)nc3ccc([N+](=O)[O-])cc3c2=O)cc1	TROY NFkB inh 54.7
O=C(c1ccc(S(=O)(=O)Cc2ccccc2F)c([N+](=O)[O-])c1)N1CCCCCC1	none
Cc1noc(C)c1NC(=O)N(C)C[C@H]1Oc2ccc(NS(C)(=O)=O)cc2C(=O)N([C@@H](C)CO)C[C@@H]1C	none (no result: TWEAK-Fn14 inh, TROY NFkB inh, PAX8 reporter)
Cn1nnnc1Sc1ncnc2scc(-c3ccccc3)c12	PAX8 reporter 91 (no result: EWS-Fli inh)
Cc1ccc(-n2c(C)cc(C(=O)COc3cccnc3[N+](=O)[O-])c2C)cc1	TWEAK-Fn14 inh 63 (no result: EWS-Fli inh)

Assay outcomes as filed in PubChem.
